Measured values: PubChem BioAssay AID651724 (National Center for Advancing Translational Sciences (NCATS), 2012)
The whole screen tested about 340,000 compounds, of which about 1,700 (0.5%) were called active. Not shown: some 2% with an inconclusive outcome. Only a selection was taken, and actives are over-represented in it overall. Unmarked numbers belong to inactive results. Cut-off read from the data, not from the text of the source: active = activity change below about -65%; inconclusive = mostly about -30% to -63%; inactive = weaker than that.
% is set by controls: 0 for no effect and ±100 for the full control effect.

What follows are compounds tested on CtBP / adenovirus E1A interaction (AlphaScreen) (assay: qHTS Assay for Inhibitors of the CtBP/E1A Interaction). Settings: AlphaScreen GST-E1A/His-CtBP binding, 1536-well; stronger effect = lower value.
Method in brief: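 Protein mix (5X: 125 nM each GST-E1A, His-CtBP) was incubated with pinned compound 2 h at 37 deg C in dark, in 50 mM Tris pH 8.0 buffer with 300 mM NaCl. Glutathione donor and nickel acceptor beads followed; AlphaScreen signal read after 1 h.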
With `Cc1ncc(CO)c(/C=N/NC(=O)c2cccc(S(=O)(=O)N3CCCC3)c2)c1O` the activity change was 0%. For `C/C(=N\Nc1ccc(Cl)nn1)c1ccccc1O`, the activity change was -87.6% (active). In the case of `CCOC(=O)c1ccc(Nc2cc3ccccc3c(=O)[nH]2)cc1`, the activity change is reported as 2.43%. `O=c1nc2s/c(=C\c3ccco3)c(=O)n2nc1Cc1ccccc1` was tested, and the activity change was -81.2% (active). In the case of `COc1ccc(CC(=O)Nc2ccccc2NC(=O)c2ccco2)cc1OC`, the activity change is reported as 5.07%. With `CC1(C)OC(=O)C2=C(C[C@@H](C3CC3)O[C@H]2CCc2cccc(Cl)c2)O1` the activity change was 11.1%. `CC(=O)Nc1cc(-c2ccccc2N(C)C)cn2c(-c3ccc(F)c(Cl)c3)cnc12` was tested, and the activity change was -22.9%. `Cc1c(Cl)c([N+](=O)[O-])nn1Cc1ccc(C(=O)N/N=C\c2cc(Cl)ccc2O)o1` was tested, and the activity change was -70.3% (active). `Cc1nnc(N/N=C/C2CC=CCC2)[nH]c1=O` (centres undefined) gave an activity change of -19.9%. `CSCCC(NC(=O)c1ccco1)C(=O)Nc1cc(C)ccn1` (centres undefined) was tested, and the activity change was 0.873%. Work on `Cc1[nH]c2ccccc2c1C(=O)c1cc([C@H](NC(=O)OC(C)(C)C)C(C)C)sc1N` yielded an activity change of -23.1%. Compound `Cc1ccc(S(=O)(=O)CC(=O)Nc2c(C)n(C)n(-c3ccccc3)c2=O)cc1` has an activity change of -13.1%. With `CCOC(=O)[C@]12CCCC=C1N(Cc1ccc3c(c1)OCO3)C(=O)[C@H](CC(=O)NCc1cccs1)C2` the activity change was -17.2%. In the case of `O=C(NC1CCCCC1)C(c1cc2ccccc2o1)n1c(=O)c(-c2ccco2)nc2ccccc21` (centres undefined), the activity change is reported as 6.62%. With `O=C1c2cccc3cccc(c23)C(=O)N1CCCCCc1n[nH]c(=S)o1` the activity change was -82.2% (active). For `O=C(CSc1cccc2cccnc12)N/N=C/c1cccnc1`, the activity change was -93.9% (active). `NC(c1csc(NC(=O)Nc2ccccc2Oc2ccccc2)n1)c1ccccc1Cl` (centres undefined) showed an activity change of -22.8%. In the case of `COc1cccc(/C=N/Nc2ccc(S(=O)(=O)Nc3ccccc3C(=O)O)cc2[N+](=O)[O-])c1O`, the activity change is reported as -15.4%. `CCc1nc2c(OCc3ccc(C(=O)OC)cc3)cccn2c1N(C)C(=O)C(C)C` gave an activity change of 0.85%. Work on `CC(C)(C)Cc1c(C2CCCCC2)nc2ccc(Br)cn12` yielded an activity change of 10.7%. With `COc1ccccc1CNc1nc(Nc2ccccc2Cl)c2sccc2n1` the activity change was -5.37%. Work on `Cc1ccc(S(=O)(=O)N2CCC(N3CCCCCC3)CC2)cc1` yielded an activity change of -10.9%. `Cc1ccccc1OCCC(=O)Nc1c(C)n(C)n(-c2ccccc2)c1=O` showed an activity change of -0.0402%. Compound `OC(c1ccccc1)c1nc(/C=C/c2ccc(C(F)(F)F)cc2)cs1` (centres undefined) has an activity change of 7.85%. `COc1cccc(-c2cc3nc(NCCOc4ccccc4Cl)n(C)c(=O)c3s2)c1` gave an activity change of 3.25%. With `COc1ccc(Cl)cc1-c1cc(C(=O)Nc2cc(OC)c(OC)c(OC)c2)[nH]n1` the activity change was 4%. Work on `FC(F)(F)c1ccccc1Cc1c(-c2ccccc2)nc2c3ccccc3ccn12` yielded an activity change of 6.14%. With `Cc1cccc(-n2cnc(C(=O)Nc3cccnc3)c2)n1` the activity change was 3.1%. With `O=C1c2ccccc2C(=O)c2c1cccc2N1CCN(Cc2ccccc2)CC1` the activity change was -94.4% (active). Compound `COc1cccc(-c2cnc3c(NC(C)=O)cc(-c4cc(F)ccc4OC)cn23)c1` has an activity change of -20.8%. Work on `CC1(C(=O)NS(=O)(=O)c2ccccc2)CCN1C(=O)Cc1ccc(-c2ccccc2)cc1` (centres undefined) yielded an activity change of 1.02%. `COc1ccc(-c2cnc3c(c2)C(=O)N([C@H](C)CO)C[C@@H](C)[C@H](CN(C)Cc2ccccc2)O3)cc1` gave an activity change of -12.8%. For `O=C(COC(=O)c1ccccn1)NNC(=O)c1ccc(Br)cc1`, the activity change was -15.7%. With `CC(=O)Nc1cc(-c2cccc(CO)c2)cn2c(-c3cccc(C(F)(F)F)c3)cnc12` the activity change was 3.79%. With `CCOc1ccc(-n2c(O)c(/C=N/Nc3nnc(C)c(=O)[nH]3)c3ccccc3c2=O)cc1` the activity change was -92.9% (active). `C=CCNC(=O)COc1coc(CN2CCN(Cc3ccccc3)CC2)cc1=O` gave an activity change of 2.1%. Work on `C#CCN(C[C@@H]1[C@@H](OC(=O)NC2CC2)[C@@H](OC(=O)NC2CC2)Cn2c(=O)ccc(=O)n21)S(=O)(=O)c1ccc(C)cc1` yielded an activity change of 3.71%. For `O=C(OCC(=O)N1CCCCCC1)c1cnc(Cl)c(Cl)c1`, the activity change was -78.7% (active). With `O=C(CSc1nc2ccccc2o1)N/N=C/c1ccccc1C(=O)O` the activity change was -92.7% (active). `O=C(NCc1ccc(F)cc1)c1cc(C2CCCCN2C(=O)c2cccs2)on1` (centres undefined) was tested, and the activity change was 4.5%. In the case of `O=C(Nc1ccc(Cl)cc1)C1Cc2c(-c3ccc4c(c3)OCO4)ccnc2O1` (centres undefined), the activity change is reported as -5.12%. With `O=C(NCCCn1ccnc1)C(=O)NCC1OCCN1S(=O)(=O)c1cc(F)ccc1F` (centres undefined) the activity change was -71.2% (active). With `Cc1ccc(OCCOCCOc2ccc(Br)cc2/C=N\NC(=O)c2ccncc2)cc1` the activity change was -10.2%. `NS(=O)(=O)c1ccc(CCNS(=O)(=O)c2cccc3cccnc23)cc1` was tested, and the activity change was 3.18%. `CCOC(=O)N/N=C/c1cccnc1` was tested, and the activity change was 25.9%. For `S=C(NN=Cc1ccccn1)Nc1ccccn1`, the activity change was -73.6% (active). `O=C(COc1cc2oc(=O)c3c(c2cc1Cl)CCC3)NCCCN1CCOCC1` was tested, and the activity change was -65.9% (active). For `CC(C)c1cc(CN2CCOCC2)cc(C(C)C)c1O`, the activity change was 4.14%. With `COc1cccc(/C=N/NC(=O)c2[nH]nc3c2CCc2ccccc2-3)c1O` the activity change was -67.1% (active). `Cc1ccc(C(=O)N/C(=C\c2cccs2)C(=O)NCCc2ccccn2)cc1C` showed an activity change of -19.9%. In the case of `COc1ccc(NC(=O)CCCNC(=O)Cn2cnc3sc4c(c3c2=O)CCCC4)cc1OC`, the activity change is reported as 20.4%. With `Cc1cccc(C)c1Cn1c(C)c(C(=O)NCc2cccc(Cl)c2)sc1=O` the activity change was -20%. For `COCOCCn1cc(CN2CCS(=O)(=O)N(Cc3ccc(-c4ccc(OC)cc4)cc3)C(CC(C)C)C2=O)nn1` (centres undefined), the activity change was -1.08%. Work on `O=S(=O)(NCCOc1cccc2cccnc12)c1ccc(F)cc1` yielded an activity change of 6.61%. `C=CCC[C@@H](CCCCC)OC(=O)/C=C/[C@@H](O)[C@H](O)C[C@H](O)CC=C` showed an activity change of -9.7%. Work on `CC(C)n1ncc2c(C(=O)N3CCN(Cc4cccs4)CC3)cc(C3CC3)nc21` yielded an activity change of -9.59%. With `COCOc1cccc(CN2CCC(C)(Oc3ccc(SC)cc3)C2)c1` (centres undefined) the activity change was -22.6%. In the case of `Cc1nc2c(OCc3cccc(Cl)c3)cccn2c1N(C)CC1CC1`, the activity change is reported as -6.06%. Compound `COc1ccc(Cc2nnc(SC)[nH]c2=O)cc1` has an activity change of 0.0747%. Compound `Cc1ccc2cccc([N+](=O)[O-])c2n1` has an activity change of -11.4%. Compound `C[C@@H]1CN([C@H](C)CO)C(=O)c2cc(Br)cnc2O[C@@H]1CN(C)Cc1cncnc1` has an activity change of -16.6%. With `Cc1cc(=O)[nH]c(N/N=C/c2c(C)nn(-c3ccccc3Cl)c2Cl)n1` the activity change was 5.1%. In the case of `Cc1cc(F)ccc1S(=O)(=O)N1CCCOC1CNC(=O)C(=O)NCCC1=CCCCC1` (centres undefined), the activity change is reported as 22.2%. `Cc1cc(Nc2ccc(N3CCOCC3)cc2)c2cccc(C)c2n1` showed an activity change of -16.1%. With `CCN(CC)C(=O)CSc1nc2ccccc2o1` the activity change was 4.11%. `CCC(C(=O)OCCN(CC)CC)c1ccccc1` (centres undefined) was tested, and the activity change was -0.583%. With `O=C(CN1C(=O)C2C3C=CC(C3)C2C1=O)NCCc1ccccc1Cl` (centres undefined) the activity change was 12.6%. In the case of `COc1ccc2cc1Oc1ccc(cc1)C[C@H]1c3cc(c(OC)cc3CCN1C)Oc1c(O)c(OC)cc3c1[C@H](C2)N(C)CC3`, the activity change is reported as -4.43%. In the case of `O=C(COc1ccccc1F)Nc1nc(-c2ccccn2)cs1`, the activity change is reported as -89% (active). `CC(=O)Nc1cccc(-c2ccnc3c2CC(C)(C(=O)NCc2ccco2)O3)c1` (centres undefined) was tested, and the activity change was -10.5%. `CCCCNC(=O)CSc1nc2n[nH]c(C)c2c(=N)n1-c1cccc(Cl)c1C` gave an activity change of -0.913%. In the case of `O=Nc1c(O)cc(O)c2ccccc12`, the activity change is reported as -6.15%. `CCOC(=O)[C@]12CCCC=C1N(CCC1=CCCCC1)C(=O)[C@H](CC(=O)N1CCN(C(=O)c3ccco3)CC1)C2` gave an activity change of -6.31%. For `CN(C(=O)CN1CCN(c2cc(-c3ccc(OCc4ccccc4)cc3)ncn2)CC1)c1ccccc1`, the activity change was 0.325%. With `CC(=O)Nc1cc(-c2ccc(N3CCN(C)CC3)cc2)cn2c(-c3ccc(F)cc3)cnc12` the activity change was -22%. `Cn1cc(Cl)c(C(=O)NNC(=S)Nc2cccc(Cl)c2)n1` gave an activity change of -27.4%. With `COc1ccc(NC(=O)CCC(=O)Nc2cc(OC)c(NC(=O)c3ccco3)cc2OC)c(OC)c1` the activity change was -87.4% (active). With `Cc1n[nH]c(=O)nc1N/N=C/c1cccs1` the activity change was -89.5% (active). In the case of `CC1CCN(S(=O)(=O)c2nnc(NC(=O)COc3ccccc3F)s2)CC1`, the activity change is reported as 1.46%. With `COCCCNC(=O)c1cccc2c(-c3ccc(O)c(OC)c3)coc12` the activity change was -18.4%. Work on `CCCCCNC(=O)C(c1ccc(OC)cc1)n1c(=O)c(-c2ccccc2)nc2ccccc21` (centres undefined) yielded an activity change of 0%. With `Cc1nc2c(OCc3ccc(Cl)cc3)cccn2c1N(C)Cc1cccs1` the activity change was -7.51%. For `COC(=O)c1ccc(NCC(=O)c2ccccc2)cc1`, the activity change was 6.11%. Compound `CC(C)Sc1ncnc2c1cnn2-c1ccccc1` has an activity change of 0.575%. In the case of `Cc1ccccc1-c1csc(C(O)c2cccc(Cl)c2)n1` (centres undefined), the activity change is reported as 3.42%. Compound `COc1ccccc1-c1cc2nc(NCc3cccc(Cl)c3)ccn2n1` has an activity change of 3.38%. With `COc1ccc(Cc2nnc(N/N=C/c3ccccc3O)[nH]c2=O)cc1OC` the activity change was -73.4% (active). `COC(=O)[C@@]12C[C@@H](CC(=O)NCCCCc3ccccc3)C(=O)N(Cc3ccccc3)C1=CCC(C)(C)C2` gave an activity change of -0.75%. In the case of `Cc1ccc(C(=O)Oc2coc(CSc3nnc(NC(=O)c4cccs4)s3)cc2=O)cc1C`, the activity change is reported as -16.7%.
